Assay [1] addresses Tumor necrosis factor receptor superfamily member 10B (Homo sapiens) (UniProt O14763). Put plainly: viability loss of caspase-8 NB7 cells with TRAIL – with/without TRAIL, luminescence panel, confirmation (AID 651596). The following applies: NB7 neuroblastoma + caspase-8, TRAIL sensitization, NB7 Caspase-8, with TRAIL, mean of runs, at 10 µM, stronger effect = higher value.
Assay in assay [2]: as above
The following applies: NB7 neuroblastoma + caspase-8, without TRAIL, NB7 Caspase-8, without TRAIL, mean of runs, at 10 µM.

Molecules are shown by their SMILES.

These results are taken from PubChem BioAssay.

Chain of Tumor necrosis factor receptor superfamily member 10B (Homo sapiens) (O14763 whole entry, looked up): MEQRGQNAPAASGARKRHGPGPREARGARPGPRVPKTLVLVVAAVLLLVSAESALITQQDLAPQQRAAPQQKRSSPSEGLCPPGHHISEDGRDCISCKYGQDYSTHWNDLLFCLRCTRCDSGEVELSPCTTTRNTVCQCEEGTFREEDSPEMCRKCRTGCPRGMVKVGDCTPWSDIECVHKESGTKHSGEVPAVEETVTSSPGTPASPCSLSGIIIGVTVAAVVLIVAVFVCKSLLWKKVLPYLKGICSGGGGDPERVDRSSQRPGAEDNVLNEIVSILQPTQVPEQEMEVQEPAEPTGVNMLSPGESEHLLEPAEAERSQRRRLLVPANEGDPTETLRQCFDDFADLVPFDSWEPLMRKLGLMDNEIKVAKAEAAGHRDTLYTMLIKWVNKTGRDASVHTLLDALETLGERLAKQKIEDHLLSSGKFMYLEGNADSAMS

Consider `CC(C)(C)OC(=O)NCCCCCc1cn([C@@H](CO)C(=O)NCCCCCCCCCCC(=O)N2CCN(C(=O)OC(C)(C)C)CC2)nn1`, for which the activity was found to be 61.7% in assay [1] and 42.1% in assay [2].

In the case of `CCC(=O)N1CCCc2cc(S(=O)(=O)N3CCN(c4ccccc4F)CC3)ccc21`, the activity in assay [1] was 17.2%; in assay [2] it was 1.9%.

Consider `COC(=O)c1c(NC(=O)COc2ccc(Cl)cc2Cl)sc2c1CC(C)(C)NC2(C)C`, for which the figures for the activity in assay [1] and in assay [2] were 98.7% and 99.3%, respectively.

As to `CC1CCc2nc(NC(=O)c3ccco3)sc2C1` (centres undefined), the figures for the activity in assay [1] and in assay [2] were 90.5% and 89%, respectively.

`CCCCCc1c(-c2ccc(OC)c(OC)c2)ncn1CCc1ccccc1OC`: the activity in assay [1] was found to be 22.7%; in assay [2], 30.2%.

Regarding `C/C(=N\NC(=O)c1cccc(O)c1)c1cccc(NC(=O)c2ccc(F)cc2)c1`, the figures for the activity in assay [1] and in assay [2] were 74.5% and 77.4%, respectively.

On to `NC(=O)c1c(NC(=O)c2cc3ccccc3o2)sc2c1CCC2`, for which the activity in assay [1] was determined as 56%; in assay [2], 42.8%.

Regarding `FC(F)(F)c1cc(CCN2CCNC[C@@H]2CC2CCCCC2)cc(C(F)(F)F)c1`, the activity in assay [1] amounted to 35.1%; in assay [2], 84.2%.

Consider `CN(C)c1ncnc2c1ncn2C1OC(CO)C(O)C1O` (centres undefined), for which the activity in assay [1] was found to be 57.1%; in assay [2], 45.3%.

On to `COC(=O)C12OCC34C(CC5C(C)=C(O)C(=O)CC5(C)C3C(O)C1O)OC(=O)C(OC(=O)C=C(C)C)C24` (centres undefined), for which the activity in assay [1] came to 91%; in assay [2] it was 96.2%.

Regarding `O=C(Cn1ncc(Cl)c(Cl)c1=O)NC1CCCCC1`, the activity in assay [1] was 98%; in assay [2], 98.5%.

For the compound `COc1ccccc1/C=C/C1(C(=O)NC2CCCC2)CC(=O)N1c1ccc(F)cc1` (centres undefined), the activity in assay [1] was found to be 98%; in assay [2], 98.1%.

As to `OC(c1ccccc1)(c1ccccc1)C1CCN(CCCOc2ccc3c(c2)CCCC3)CC1`, the activity in assay [1] came to 38%; in assay [2], 48.9%.

For `Cc1ccc2c(c1)sc(=NC(=O)c1cccs1)n2C`, the activity in assay [1] stood at 91.1%; in assay [2] it was 90.7%.

For `Nc1nc(N)c2cc(S(=O)(=O)c3ccc4ccccc4c3)ccc2n1`, the activity is 64.9% in assay [1] and 72.5% in assay [2].

For the compound `Brc1ccc(-c2nc(N/N=C/c3cccnc3)c3ccccc3n2)cc1`, the activity came out at 93.5% in assay [1] and 89.7% in assay [2].

For `Cc1cc(=O)n2[nH]c(-c3ccc(F)cc3)nc2n1`, the activity in assay [1] is 44.8%; in assay [2] it was 42.6%.

`Cc1c(C(=O)Nc2cccc([N+](=O)[O-])c2)csc1-c1ccccc1`: the activity in assay [1] came out at 56.5%; in assay [2], 48.1%.

In the case of `CC(C)c1ccc(/C=c2\sc3n(c2=O)C(N)=C(C#N)C(c2ccc(C(C)C)cc2)C=3C(N)=O)cc1` (centres undefined), the activity in assay [1] amounted to 76.7%; in assay [2], 77.9%.

With `COc1ccc(CC(=O)Nc2cccc(-c3nnc(-c4ccccc4)o3)c2)cc1OC`, the values for the activity in assay [1] and in assay [2] were 78.9% and 59.8%, respectively.

On to `C/C(=N\NC(=O)c1ccc(O)cc1)c1cccc(NC(=O)c2ccccc2C)c1`, for which the results for the activity in assay [1] and in assay [2] were 59.9% and 61.3%, respectively.

As for `CC(=O)c1cc(F)ccc1OCC(=O)Nc1ccc2c(c1)OCO2`, the activity in assay [1] was 72.3%; in assay [2], 68.3%.

As for `COc1ccc(C(=O)Nc2ccccc2C(=O)N/N=C/c2ccco2)cc1`, the values for the activity in assay [1] and in assay [2] were 87.6% and 59.1%, respectively.

For `COc1cccc(C(=O)Nc2ccc(NC(=O)C(C)(C)C)cn2)c1`, the activity amounted to 79.7% in assay [1] and 83% in assay [2].

Turning to `O=C(NCc1cccnc1)/C(=C\c1ccc(-c2ccc(Cl)c(Cl)c2)o1)S(=O)(=O)c1ccccc1`, the activity came out at 98.1% in assay [1] and 99.2% in assay [2].

As to `Fc1cccc2sc(Nc3nnc(-c4ccccc4)o3)nc12`, the activity was 71% in assay [1] and 73% in assay [2].

With `CC(=O)N1CCc2c(sc(NC(=O)c3ccc([N+](=O)[O-])o3)c2C(N)=O)C1`, the activity in assay [1] worked out at 51.4%; in assay [2], 90.9%.

Turning to `O=C(NCCN1CCOCC1)NC1(C(F)(F)F)Oc2ccc(Cl)cc2O1` (centres undefined), the activity in assay [1] amounted to 32.6%; in assay [2], 26.8%.

On to `COc1ccccc1C(=O)NNC(=O)c1cccc(O)c1`, for which the activity in assay [1] turned out to be 44.2%; in assay [2], 48.4%.

Take `CC1(C)CC(=O)c2sc(NC(=O)c3cccs3)nc2C1`: the activity in assay [1] was found to be 91.9%; in assay [2] it was 94.2%.

`CCOc1cc(/C=C\[N+](=O)[O-])ccc1OCC(=O)Nc1ccccc1C`: the activity worked out at 88.8% in assay [1] and 91.9% in assay [2].

As for `CCS(=O)(=O)c1ncc(Cl)c(C(=O)Nc2ccc(S(=O)(=O)N3CCC(C)CC3)cc2)n1`, the activity was 95.2% in assay [1] and 98.8% in assay [2].

In the case of `CCOc1ccc(C(=O)N/N=C/c2ccccc2[N+](=O)[O-])cc1`, the activity in assay [1] came to 68%; in assay [2], 62.8%.

`CSc1nnc(NC(=O)c2nc(S(=O)(=O)Cc3ccccc3)ncc2Cl)s1`: the activity in assay [1] turned out to be 83.6%; in assay [2], 77.9%.

On to `COc1ccccc1C(CNc1ccc(S(=O)(=O)N2CCCC2)cc1[N+](=O)[O-])N(C)C` (centres undefined), for which the activity is 52.1% in assay [1] and 55.8% in assay [2].

With `NC(=O)c1ccsc1NC(=O)c1ccc(N2CCCC2=O)cc1`, the activity stood at 87.3% in assay [1] and 85.7% in assay [2].

With `Cc1ccc(S(=O)(=O)N2C[C@H]3[C@H]4C(=O)N(C5CCCCC5)C(=O)[C@H]4CC(=O)[C@H]3[C@@H]2c2cccc3ccccc23)cc1`, the figures for the activity in assay [1] and in assay [2] were -8.53% and -13.6%, respectively.

Take `COc1cccc(/C=C2/Sc3ccc(C(=O)NCCN4CCCCCC4)cc3NC2=O)c1`: the results for the activity in assay [1] and in assay [2] were 36% and 73.3%, respectively.

Consider `CC(/C=N/NC(=O)c1n[nH]c2c1CCC2)=C\c1ccccc1`, for which the activity turned out to be 48.1% in assay [1] and 68.9% in assay [2].

With `COc1ccc(NC(=O)c2cc(-c3ccncc3)nc3ccc(Br)cc23)cc1OC`, the activity was 4.8% in assay [1] and 51.5% in assay [2].

For `N#Cc1c(/N=C/c2cccs2)sc2c1CCCCC2`, the values for the activity in assay [1] and in assay [2] were 65.7% and 35.4%, respectively.

With `O=C(/C(=C/c1ccc(Cl)cc1)c1nc2ccccc2[nH]1)c1ccccc1`, the activity in assay [1] turned out to be 84.1%; in assay [2], 85.1%.

In the case of `Cc1ccc(C(=O)n2c(N)nc3ccccc32)cc1`, the activity came to 98.3% in assay [1] and 98.4% in assay [2].

Take `COCCn1c(C)cc(C(=O)COC(=O)c2ccc(Cl)c(S(N)(=O)=O)c2)c1C`: the activity in assay [1] came out at 52%; in assay [2], 52.4%.

On to `O=C(NOCc1ccccc1)c1ccc(Cl)cc1`, for which the values for the activity in assay [1] and in assay [2] were 45.1% and 43.2%, respectively.

Regarding `CCC(C(=O)O/N=C(\N)c1ccc(C)cc1)c1ccccc1` (centres undefined), the activity was determined as 65.2% in assay [1] and 77.5% in assay [2].

With `O=C(Nc1ccccn1)c1ccc2c(=O)n3c(nc2c1)CCCCC3`, the figures for the activity in assay [1] and in assay [2] were 50.4% and 62.5%, respectively.
